Among the data in PubChem BioAssay (EPA / NIEHS) are AC50 and outcome values, retold here.

Results filed as inconclusive are left out. Active and inactive are the calls of the source. The calls were made as follows: active = hit-call score of the fitted dose curve at least 0.9, where 1 is the maximum; inconclusive = response in the unintended direction; inactive = score below 0.9.

Type-1 angiotensin II receptor (Homo sapiens), sequence (P30556 whole entry, looked up): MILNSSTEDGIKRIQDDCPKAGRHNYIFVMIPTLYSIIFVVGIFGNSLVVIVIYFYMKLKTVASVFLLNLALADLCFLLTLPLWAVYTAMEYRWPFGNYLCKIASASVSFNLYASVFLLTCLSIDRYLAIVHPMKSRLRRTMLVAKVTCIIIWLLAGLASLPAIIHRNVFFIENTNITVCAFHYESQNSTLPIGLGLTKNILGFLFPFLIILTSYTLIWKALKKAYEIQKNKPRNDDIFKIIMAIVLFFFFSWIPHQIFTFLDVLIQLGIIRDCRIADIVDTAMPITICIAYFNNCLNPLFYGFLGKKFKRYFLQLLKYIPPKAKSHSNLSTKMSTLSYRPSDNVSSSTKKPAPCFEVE

For the first experiment, the target named is human Adrenergic, Alpha 2c Receptor (Adra2C), ADRA2C (gene 152) (UniProt P18825). The experiment can be described thus: NVS_GPCR_hAdra2C: NovaScreen (NVS) G Protein-Coupled Receptor Assay for human Adrenergic, Alpha 2c Receptor (Adra2C) (AID 2283259). An outline of the steps: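 Screened first in duplicate at 25 uM, with actives then run as concentration series. Membranes from Sf9 cells were exposed for 1 h, and displacement of radioligand was counted after filtration, using DMSO as baseline.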
human Adrenergic, Alpha 2c Receptor (Adra2C), ADRA2C (gene 152), sequence (P18825 whole entry, looked up): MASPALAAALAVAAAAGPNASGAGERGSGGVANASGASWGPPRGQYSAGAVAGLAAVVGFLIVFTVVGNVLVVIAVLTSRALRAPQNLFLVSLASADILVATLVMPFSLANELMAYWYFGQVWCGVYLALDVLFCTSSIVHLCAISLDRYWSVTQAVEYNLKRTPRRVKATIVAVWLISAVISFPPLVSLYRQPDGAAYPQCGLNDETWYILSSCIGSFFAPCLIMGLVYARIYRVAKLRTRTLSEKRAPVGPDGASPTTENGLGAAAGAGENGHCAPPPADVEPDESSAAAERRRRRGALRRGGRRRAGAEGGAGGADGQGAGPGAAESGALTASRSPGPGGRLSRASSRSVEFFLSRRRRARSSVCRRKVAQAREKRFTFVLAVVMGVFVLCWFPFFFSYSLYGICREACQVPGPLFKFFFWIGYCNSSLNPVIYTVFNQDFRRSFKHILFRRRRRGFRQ
For orientation: AC50 means the concentration at which the activity in the assay is half-maximal. Regarding `CCCCCCCCn1sccc1=O`, the AC50 is 6.02 µM (active).
Still for that read-out and setting: the value for `[Cl-].[Cl-].[Hg+2]` was 0.227 µM (active); that for `CCOC(=O)[C@]1(c2ccccc2)Oc2ccccc2[C@@H]1N` was 0.611 µM (active).

In a further experiment the target is Beta-2 adrenergic receptor (Homo sapiens) (UniProt P07550). The experiment can be described thus: NVS_GPCR_hAdrb2: NovaScreen (NVS) G Protein-Coupled Receptor Assay for human Adrenergic, Beta 2 Receptor (Adrb2) (AID 2283261). The gist of the method: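 Compounds screened in duplicate at 25 uM, then actives in concentration series. Human beta-2 receptor from CHO material, cell-free; radioligand displacement after 1 h measured by filtration and scintillation against DMSO baseline.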
Beta-2 adrenergic receptor (Homo sapiens), sequence (P07550 whole entry, looked up): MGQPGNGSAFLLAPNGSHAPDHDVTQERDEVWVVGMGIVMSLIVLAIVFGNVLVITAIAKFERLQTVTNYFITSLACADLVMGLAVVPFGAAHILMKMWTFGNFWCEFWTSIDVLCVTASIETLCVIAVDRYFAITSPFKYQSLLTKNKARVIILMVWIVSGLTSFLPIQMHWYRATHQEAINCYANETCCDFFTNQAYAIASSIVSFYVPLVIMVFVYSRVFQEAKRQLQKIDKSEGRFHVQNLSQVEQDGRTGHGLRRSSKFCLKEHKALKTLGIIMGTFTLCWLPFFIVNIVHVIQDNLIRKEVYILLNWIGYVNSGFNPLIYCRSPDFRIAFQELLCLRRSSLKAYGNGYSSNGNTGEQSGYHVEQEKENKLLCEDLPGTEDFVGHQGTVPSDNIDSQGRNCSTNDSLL
Take `Cc1cccc(N)c1N`: the outcome was inactive.
For `CCC[CH2][Sn]([Cl])([CH2]CCC)[CH2]CCC`, the AC50 is 5.47 µM (active).
`c1ccc2c(c1)-c1cccc3cccc-2c13`: the call was inactive.
In the case of `CN(C)C(=O)Nc1ccc(Cl)cc1`, the compound was classed as inactive.
With `[Cl-].[Cl-].[Hg+2]`, the AC50 was 0.925 µM (active).
Turning to `CCOC(=O)[C@]1(c2ccccc2)Oc2ccccc2[C@@H]1N`, the concentration at half-maximal activity (AC50) is 16.8 µM (active).

For the next experiment, the target named is human Adrenergic, Beta 3 Receptor (Adrb3), ADRB3 (gene 155) (UniProt P13945). The experiment can be described thus: NVS_GPCR_hAdrb3: NovaScreen (NVS) G Protein-Coupled Receptor Assay for human Adrenergic, Beta 3 Receptor (Adrb3) (AID 2283262). The gist of the method: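 A cell-free filter binding assay read by scintillation counting, with displacement of a specific radioligand measured after 1 hour. The receptor source was SK-N-MC extracts (cells pretreated with isoproterenol and 8-bromo-cAMP). Compounds were first tested at 25 uM in duplicate and then in concentration series.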
human Adrenergic, Beta 3 Receptor (Adrb3), ADRB3 (gene 155), sequence (P13945 whole entry, looked up): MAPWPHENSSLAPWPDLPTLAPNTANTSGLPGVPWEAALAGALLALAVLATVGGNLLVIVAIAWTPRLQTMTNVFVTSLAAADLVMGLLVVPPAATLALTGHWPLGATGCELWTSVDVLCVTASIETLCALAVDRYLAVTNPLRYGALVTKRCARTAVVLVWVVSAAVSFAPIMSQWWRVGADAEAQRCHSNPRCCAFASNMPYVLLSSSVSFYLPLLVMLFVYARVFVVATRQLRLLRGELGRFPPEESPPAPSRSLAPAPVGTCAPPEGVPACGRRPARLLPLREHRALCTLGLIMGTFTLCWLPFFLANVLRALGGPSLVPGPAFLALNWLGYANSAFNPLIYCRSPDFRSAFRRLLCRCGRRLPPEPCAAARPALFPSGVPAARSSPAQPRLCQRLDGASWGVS
With `CCC[CH2][Sn]([Cl])([CH2]CCC)[CH2]CCC`, the AC50 was 9.81 µM (active).
With `[Cl-].[Cl-].[Hg+2]`, the compound was classed as inactive.
With `O=C(N[C@H](c1ccccc1)[C@@H]1CN2CCC1CC2)c1c(Cl)ccc(C(F)(F)F)c1Cl`, the outcome was inactive.
As to `CCOC(=O)[C@]1(c2ccccc2)Oc2ccccc2[C@@H]1N`, the AC50 was 4.96 µM (active).

In another experiment the target is Type-1 angiotensin II receptor (Homo sapiens) (UniProt P30556). The experiment can be described thus: NVS_GPCR_hAT1: NovaScreen (NVS) G Protein-Coupled Receptor Assay for human Angiotensin II receptor type 1 (AT1) (AID 2283263). The gist of the method:
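Hits from a 25 uM duplicate screen (threshold e.g. 30% inhibition) were run in concentration-response with 50 uM top concentration. Displacement of specific radioligand from KAN-TS membrane preparations measured after 3 h by filter scintillation, DMSO as baseline.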
On to `CCCCCCCCn1sccc1=O`, for which the AC50 is 10.9 µM (active).
Regarding `CCC[CH2][Sn]([Cl])([CH2]CCC)[CH2]CCC`, the AC50 is 1.78 µM (active).
Same read-out and setting: the value for `[Cl-].[Cl-].[Hg+2]` was 10.7 µM (active).
